This is a sample that favours compounds with a hit; in the whole collection about 3.4% have one here.
GPR151 ag – human GPR151 activation; Q8TDV0; PathHunter beta-arrestin GPR151 cells, luminescence; activation, % at 11.2 µM; 650,000 compounds, 1% hits; AID 1508602; in the data active = activation above about 4.9%;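 note: 0% = median of compound wells and 100% = cells with positive control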
TEAD-YAP block – TEAD-YAP interaction inhibition; HEK-TIYL cells, TEAD-Gal4/YAP UAS-luciferase luminescence; 640,000 compounds, 1.4% hits; inhibition, % at 9.12 µM; AID 1259422; in the data active = inhibition above about 32%;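 note: 0% = median of test compound wells and 100% = reference inhibitor wells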
FBW7 act – activators of human E3 ligase FBW7; Q969H0; AlphaScreen FBW7–phospho-cyclin E peptide binding, activator screen; normalized activity (activation), % at 26.1 µM; 650,000 compounds, 0.13% hits; AID 1259310; in the data active = normalized activity above about 1.9%;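 note: purified mutant Fbw7 with reduced substrate affinity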
MITF inh – human MITF inhibition, primary screen; 650,000 compounds, 0.91% hits; O75030; AlphaScreen MITF homodimerization, bead proximity signal; inhibition, % at 2.6 µM; AID 1259374; in the data active = inhibition above about 50%;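 note: 0% = vehicle wells with protein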
Target sequence (O75030 whole entry, looked up): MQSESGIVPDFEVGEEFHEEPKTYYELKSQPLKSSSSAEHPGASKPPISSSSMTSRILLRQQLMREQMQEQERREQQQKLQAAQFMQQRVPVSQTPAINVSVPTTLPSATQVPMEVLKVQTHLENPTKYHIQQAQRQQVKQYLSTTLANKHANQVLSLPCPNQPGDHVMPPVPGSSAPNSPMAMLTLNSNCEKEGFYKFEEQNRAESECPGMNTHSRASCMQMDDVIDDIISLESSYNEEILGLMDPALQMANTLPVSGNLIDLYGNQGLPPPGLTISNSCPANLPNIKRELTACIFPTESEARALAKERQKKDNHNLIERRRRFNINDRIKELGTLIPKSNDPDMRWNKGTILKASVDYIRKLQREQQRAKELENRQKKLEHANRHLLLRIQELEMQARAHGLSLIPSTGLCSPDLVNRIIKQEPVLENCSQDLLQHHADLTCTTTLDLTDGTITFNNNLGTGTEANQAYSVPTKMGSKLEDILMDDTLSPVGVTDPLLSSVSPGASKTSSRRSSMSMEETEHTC
MITF confirm – confirmation of human MITF inhibitors; shares compounds with MITF inh; AlphaScreen MITF homodimerization, biotin/His-MITF beads; inhibition, % at 2.6 µM; 4,700 compounds, 16% hits; AID 1259372;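 active = inhibition above a cutoff derived from the DMSO control wells, cut at about 28% in these data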;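 note: 0% = MITF dimer wells with DMSO only; inhibitors lower the bead chemiluminescence by keeping MITF from dimerizing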
AlphaScreen DR – optically interferes with AlphaScreen signal in dose response; IC50, µM; shares compounds with MITF inh; AlphaScreen optical interference counterscreen, cell-free; 480 compounds, 6% hits; call rule not given here
AlphaScreen intf2 – counter-screen: compounds optically interfering with AlphaScreen; 4,700 compounds, 7.6% hits; inhibition, % at 2.6 µM; shares compounds with MITF inh; LysRS AlphaScreen counterscreen, signal interference, triplicate;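 active = inhibition above a cutoff derived from the DMSO control wells, cut at about 30% in these data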
* hit, by the source's call; nt = no result given.

SMILES | GPR151 ag | TEAD-YAP block | FBW7 act | MITF inh | MITF confirm | AlphaScreen intf2 | others
CCOc1cccc(OCC)c2c(C)nc(C)c1-2 | 2 | 8 | 0 | 76* | 82* | -2
CCOC(=O)C1C2NC(=S)N(c3ccccc3OC)C1(C)Oc1c(OCC)cccc12 (configuration not stated) | -1 | -1 | 0 | 16 | nt | nt
CC(C)Cc1nc2ccccc2c(=O)n1-c1ccccc1 | 0 | 10 | 0 | 1 | nt | nt
COc1ccc(CN2CCN(Cc3ccc(C)cc3)CC2)cc1Br | 1 | -3 | 0 | 53* | 15 | 21
C[n+]1ccc(-c2cc[n+](C)cc2)cc1 | 2 | 6 | 0 | 65* | 6 | 13
CCOC(=O)C1C2NC(=S)N(c3ccc(F)cc3)C1(C)Oc1ccc(OC)cc12 (configuration not stated) | -2 | -3 | -1 | 48 | nt | nt
CCOc1ccc(-c2nc(CSCC(=O)N3CCC4(CC3)OCCO4)c(C)o2)cc1 | 1 | 53* | 0 | -2 | nt | nt
O=C1NC(=O)C(=Cc2ccc(Sc3nc4ccccc4[nH]3)o2)C(=O)N1 | 1 | 3 | 0 | 26 | nt | nt
CC(=O)OC1CC[C@@]2(C)C(CCC3C2CC[C@]2(C)C(C4=CC(=O)OC4)C(OC(C)=O)CC32O)C1 (some centres not stated) | 2 | 100* | 0 | -24 | nt | nt
COc1ccc(CCN(C)Cn2cnc3ccccc32)cc1OC | 2 | 0 | 0 | 5 | nt | nt
COCCn1c(C)cc(/C=C2\C(=O)NC(=S)N(c3cc(C)cc(C)c3)C2=O)c1C | -1 | -2 | 0 | -2 | nt | nt
Cc1ccc(CN2CCN(C(C)C)CC2)cc1 | 0 | 7 | 0 | 54* | -4 | -6
Cc1ccc(-c2nc(CSCC(=O)N3CCC4(CC3)OCCO4)c(C)o2)cc1 | -1 | 50* | 0 | 1 | nt | nt
CCOc1cccc(OCC)c2c(C)[n+](C)c(C)c1-2 | 0 | -34 | 0 | 73* | 79* | 3 | AlphaScreen DR=>5.1
CCCC12CN3CN(C1)CC(CCC)(C3)C2=O | -1 | -3 | 0 | -10 | nt | nt
CCOc1ccc(CN2CCN(C(C)CC)CC2)cc1 (configuration not stated) | 0 | 2 | 0 | 66* | 1 | -1
COc1ccccc1CN1CCN(Cc2ccc(SC)cc2)CC1 | 0 | -6 | 0 | 81* | 13 | 15
O=[N+]([O-])c1ccccc1CN1CCN(Cc2ccccc2F)CC1 | 0 | -8 | 0 | 67* | 3 | 1
Cc1ccccc1CN1CCN(Cc2ccccc2[N+](=O)[O-])CC1 | 0 | -7 | 0 | 61* | 2 | -3
CC(=O)c1ccc(N2CCN(Cc3ccc(F)cc3)CC2)cc1 | 0 | -11 | 0 | 30 | nt | nt
O=C1NC(=O)C(=Cc2cccc(F)c2)C(=O)N1 | 1 | -3 | 0 | -1 | nt | nt
CCN1CCN(C(=O)Cc2c(C(=O)O)n(C)c3ccccc23)CC1 | 0 | -17 | 0 | -6 | nt | nt
CC(C)N1CCN(Cc2ccccc2[N+](=O)[O-])CC1 | 1 | -6 | 0 | 63* | 10 | 14
O=C1CC(=O)N(c2ccc(Cl)c(Cl)c2)C(=S)N1 | 0 | -3 | 0 | 6 | nt | nt
CC(=O)c1ccc(-c2ccccc2)cc1 | 0 | -28 | 0 | -9 | nt | nt
SMILES | GPR151 ag | TEAD-YAP block | FBW7 act | MITF inh | MITF confirm | AlphaScreen intf2 | others
C1CCC(NCC2OCCCCO2)CC1 | 2 | 0 | 0 | 10 | nt | nt
O=C(Cc1ccccc1)N1CCN(Cc2ccccc2Cl)CC1 | 1 | 13 | 0 | 57* | -6 | 0
CCC(C)N1CCN(Cc2ccc([N+](=O)[O-])cc2)CC1 (configuration not stated) | -2 | -8 | 0 | 41 | nt | nt
COc1ccccc1CN1CCN(Cc2ccccc2Br)CC1 | -2 | -16 | 0 | 71* | 2 | 6
O=C(Nc1ccc(Br)cc1C(=O)c1ccccc1)c1ccco1 | -1 | 0 | 0 | -3 | nt | nt
CCC(C)N1CCN(Cc2ccccc2[N+](=O)[O-])CC1 (configuration not stated) | 1 | 7 | 0 | 74* | 13 | -14
COC(=O)c1cc([N+](=O)[O-])cc([N+](=O)[O-])c1N1CCNC(C)C1 (configuration not stated) | 1 | -2 | 0 | -3 | nt | nt
CC(C)N1CCN(Cc2cccc([N+](=O)[O-])c2)CC1 | 1 | -20 | 0 | 67* | 4 | 10
CCC(C)N1CCN(Cc2ccccc2C)CC1 (configuration not stated) | 0 | 3 | 0 | 83* | 15 | 21
CCOc1cc(CN2CCN(C(C)CC)CC2)ccc1OC (configuration not stated) | 1 | -6 | 0 | 74* | -3 | -9
COc1cccc(N2CCN(Cc3ccccc3F)CC2)c1 | -2 | -2 | 0 | 60* | -10 | -4
Cn1cccc1CN1CCN(C(=O)COc2ccccc2)CC1 | -1 | -14 | 1 | 53* | 6 | 17
CCCCCCC[n+]1ccc(-c2cc[n+](CCCCCCC)cc2)cc1 | 0 | 17 | 0 | -2 | nt | nt
Fc1cccc(CN2CCN(Cc3ccccc3Cl)CC2)c1 | -1 | -9 | 0 | 78* | -8 | -4
CCN1CCN(Cc2ccccc2Br)CC1 | -1 | 2 | 0 | -6 | nt | nt
CCN1CCN(Cc2ccc(OC)cc2OC)CC1 | 0 | -5 | 0 | 6 | nt | nt
O=c1c2ccccc2nc(-c2ccccc2)n1-c1ccccc1O | 0 | 12 | 0 | 68* | 32* | -6 | AlphaScreen DR=>6.5
CCc1ccc(CN2CCN(Cc3ccccc3F)CC2)cc1 | 0 | -5 | 0 | 71* | -3 | 0
O=[N+]([O-])c1ccccc1CN1CCN(Cc2ccccc2Br)CC1 | -1 | -1 | 0 | 58* | 2 | 2
COc1ccc(CN2CC3CC(C2)c2cccc(=O)n2C3)cc1Br (configuration not stated) | -1 | -14 | 0 | -15 | nt | nt
CC1(C)C(C(=O)Nc2cccc3ccccc23)C1(C)C | 0 | 2 | 0 | 3 | nt | nt
O=C(Cc1ccccc1)Nc1ccc(Br)cc1C(=O)c1ccccc1Cl | 1 | 0 | 0 | 5 | nt | nt
OCCN1CCN(Cc2ccccc2Br)CC1 | 0 | 2 | 0 | 35 | nt | nt
COc1cccc(CN2CCN(Cc3cccc(Cl)c3)CC2)c1 | -1 | 17 | 0 | 70* | 14 | 20
O=C(Nc1ccc([N+](=O)[O-])c(Cl)c1)C1CC(=O)N(c2ccc(Br)cc2)C1 (configuration not stated) | 1 | -5 | 0 | 4 | nt | nt
O=C1CN=C(c2ccccc2)c2oc3ccc(Br)cc3c2N1 | 2 | 0 | 0 | -1 | nt | nt

High-throughput results from PubChem.
